# Results from PubChem BioAssay (NCI).
# This is part of a sample that, as a whole, favours compounds with a hit. Of some 83,000 tested, about 20% had one in any assay.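 96-well plates, one dose, 48 hours. Percent growth reported; active if below 10.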 Unmarked numbers belong to inactive results. Calls of active or inactive are those of the source.
# Test system: HL-60(TB) leukemia
# Assay: NCI-60 one-dose screen, 48 h (100 = growth as untreated, 0 = no growth, -100 = all killed)
# Settings: 10 µM unless noted
row,Structure (SMILES),growth
1,Oc1ccc(Br)cc1/C=N/NC(=S)NC12CC3CC(CC(C3)C1)C2,-25.8% (active)
2,O=c1cc(CNc2cc(F)cc(F)c2)c2ccc(I)cc2[nH]1,-32.6% (active)
3,O=NN(Cc1cccnc1)C(=O)NC1CCCCC1,120%
4,O=C1OCC2=C1C(c1cccc(C(F)(F)F)c1)c1cc3c(cc1N2CCO)OCO3 (stereo not given),-24.9% (active)
5,CC1SC(c2cccc(Oc3ccccc3)c2)N(CCc2cccs2)C1=O (stereo not given),-21.9% (active)
6,CC1=NOC(=O)/C1=C\c1ccc(O)cc1,105%
7,COc1ccc(CCNc2nc(SC)nc(-c3cccc([N+](=O)[O-])c3)c2C#N)cc1OC,120%
8,COc1ccc2sc(N(Cc3cccnc3)C(=O)c3ccc(C#N)cc3)nc2c1,63.4%
9,O=C(CCl)Oc1ccc(OC(=O)CCl)cc1,8.83% (active)
10,CCNc1nc(-c2ccc(F)cc2)c(C#N)c(=O)n1C,85.8%
11,COc1cc(F)c(F)c(Nc2ccc(I)cc2F)c1NS(=O)(=O)C1(C[C@H](O)CO)CC1,23.9%
12,CCCCCSc1ccc2nc(NC(=O)OCCC)sc2c1,5.41% (active)
13,Nc1ncc(-c2ccc3ncnc(N4CCc5cc(F)c(Cl)cc54)c3c2)cn1,56.5%
14,CCCCOc1ccc(NC(=O)Nc2nnc(C)s2)cc1,80.7%
15,O=C1c2cc3c(cc2-c2c1c1ccc(Cl)cc1c(=O)n2CCCN1CCOCC1)OCO3,16.7%
16,CC(C)(C)c1cc(C=O)cc(C(C)(C)C)c1O,-23.5% (active)
17,CC(C)(C)c1cc(Cl)c(O)c(CNCCO)c1,117%
18,CC1CCN(Cc2ccc(NC(=O)c3cc4ccc5cccnc5c4[nH]3)cc2)CC1,11.5%
19,c1cc2ccc3cc2cc1CNCCOCCNCc1ccc2ccc(cc2c1)CNCCOCCNC3,15.9%
20,CC/C(=C(/c1ccc(Cl)cc1)c1ccc(OCCCN(C)C)cc1)c1ccc(OC)cc1,46.2%

row,Structure (SMILES),growth
1,OCCOc1ccc(-c2cc(-c3ccccn3)nc(-c3ccccn3)c2)cc1,-36.1% (active)
2,CS(=O)(=O)c1ccc(Nc2nc(N[C@H]3CCCC[C@H]3N)nc3cc[nH]c(=O)c23)cc1,-16.9% (active)
3,COc1cc(Nc2c3ccc(Cl)cc3nc3ccc(OC)cc23)c2ncccc2c1,49.5%
4,COc1ccc(/C=C/c2cccc[n+]2C)cc1,105%
5,COc1cc2nnc3c4cccnc4[nH]c3c2cc1OC,-54.3% (active)
6,CC(=O)c1c(C)nc(SCC(=O)Nc2ccc(Cl)cc2)n1-c1ccc(Cl)cc1,86.6%
7,COc1ccc(C2=NNC(c3cc(Cc4ccc(O)c(C5CC(c6ccc(OC)cc6)=NN5)c4)ccc3O)C2)cc1 (stereo not given),17.2%
8,COc1ccc(-c2nc(SCCC(C)C)nc(N/N=C(/C)c3ccc(C)cc3)c2C#N)cc1,89.8%
9,CCCCCCCCCCCCCCCCCC1=NCCN1CCNC(C)=O,79.2%
10,CCCCCCCCCCCCCC(=S)NCCCC[C@H](NC(=O)OCc1ccccc1)C(=O)Nc1ccccc1,8.79% (active)
11,Brc1ccc2[nH]cc(-c3nc(-c4c[nH]c5ccncc45)cs3)c2c1,-55.4% (active)
12,COc1ccc(SC2c3ccc(C)cc3Oc3nc(N)c(C#N)c(N)c32)cc1 (stereo not given),-53.4% (active)
13,O=C1NCCS(=O)(=O)/C1=C\C=C\c1cccc(C(F)(F)F)c1,1.71% (active)
14,CCCCn1c(-c2ccc(O)cc2)cn2c3c(=O)[nH]c(=O)n(C)c3nc12,48.9%
15,N#Cc1nn(-c2cc(=O)[nH]c3ccc(Br)cc23)c(N)c1C#N,-11.2% (active)
16,Cc1ccccc1-c1cc(Cc2ccc(F)cc2)c(=O)[nH]n1,54.2%
17,N#C/C(=C\c1c(-c2ccccc2)[nH]c2ccccc12)C(=O)c1ccc(Cl)cc1,12.7%
18,COc1ccc(-c2nn(-c3cccc(Cl)c3)cc2-c2cc(-c3ccc(Br)cc3)[nH]c(=O)c2C#N)cc1,101%
19,CCCCCCCCCCCC[n+]1ccc2ccccc2c1,-53.4% (active)
20,Nc1nc(Nc2cccnc2)sc1C(=O)c1ccccc1F,-35.6% (active)
